# In all, about 25,000 sequences were measured (“ln(normalized median fluorescence intensity)”: median about 9.3, highest 2% from about 10 on). Only a selection was taken, and the highest values are over-represented in it overall.
# Tested on: PF3D7_0420300 AP2 domain 1 (GST-tagged)
# Assay: gcPBM binding intensity (ln(normalized median fluorescence intensity)); higher = stronger DNA binding
# Procedure, shortened: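 Alexa488 anti-GST antibody, scanned at 488 nm, detected GST-tagged P. falciparum DNA-binding domains that had been expressed in E. coli and incubated for 1 h on an Agilent 4 × 180k array. The array carried primer-extended double-stranded 36-bp intergenic genomic probes and negative controls. Binding intensity is the highest Masliner-normalised natural-log median intensity across replicate spots of either orientation of each probe.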
row,Sequence,gcPBM binding intensity (ln)
1,AGAAAAGAGAAATGGGCACACACACCCATATTATAT [CACACA_site8433],9.66
2,TAAATATTATATTTATGTACATAAGTTTTTTTTAAT [XGTACX_site3559],9.08
3,AAATAAAATAAAATAAAATAAAATTCTTTGATACCT [TGCATGCA_negctrl_site604],9.16
4,GATAATTACGGACACACACACACACGCACAACTAAA [CACACA_site7254],10.3
5,CCTCATATTATAGACACACACAAAAAAAATAAAAAA [CACACA_site180],9.74
6,AAAAAAAAAGATCACACACACATAAATATAAACAAA [CACACA_site5285],10.2
7,CTAAAATACGAACACACACACACATATAAATAAATA [CACACA_site7872],10.3
8,TAAATGTAAAACGAAATGCACACTATGGAAAATATA [CACACA_site724],9.66
9,AAAGAAAGAAAGAATACACACACACCGATATATATA [CACACA_site9246],10.2
10,TACACAGACGGACACACACACACACTAGAAAAAAAA [CACACA_site4435],10
11,CACAGATAAATTAACACACACACACGGATATTTATA [CACACA_site7788],10.2
12,AAAAAAAAAAAAAAATGTACATATATATATATATTA [XGTACX_site7330],8.98
13,TAATAATCCACAAGCACACACACACCCATATATATA [CACACA_site1267],10
14,AGCCATTAATTCTCTACACACCTTTATGTTATTTAG [CACACA_site3635],9.71
15,ATAATACCCAAGCACACACACACACCGATATATATA [CACACA_site8344],10.4
16,TTGTAAGAAAAACACACACACACATATATATATATA [CACACA_site795],9.95
17,TAAATACAGACATACACACATACACCCACATATATA [CACACA_site547],9.95
18,ATAATATAAATATACACACACACATATATATATATA [CACACA_site2905],9.91
19,TTTTTTTTTTTTTTTTTTTTACCCCTTTTTCAAAAA [CACACA_negctrl_site1524],8.39
20,CTTATATTAAAACACACACACGCACAAAACAGAAAT [CACACA_site1462],10.2
21,ACGTTTTATAATTAATGTACAAATATTAAAATTGCA [XGTACX_site7869],9.07
22,CATATATAAATATATACACACATACATACATACATA [CACACA_site5988],9.67
23,TATATATTATATATATGTACTTATTCATATATATAA [XGTACX_site3860],9.06

row,Sequence,gcPBM binding intensity (ln)
1,AAAATTCATAAATACACACACGCACATATATATATA [CACACA_site4227],9.88
2,TACAATATAAAATACACACACACAAACATATATTTA [CACACA_site5941],10.2
3,AATATATATATATATACACACACACCGATATATATA [CACACA_site8158],10.1
4,TAATGATTATATGACTGTACATTTGTAGGTATAATT [XGTACX_site3373],9.18
5,GAAATGGGTAAACATACACACACACCGATATATATA [CACACA_site8610],9.93
6,AATTAGATACTAACAAGTACATATATATATATATAT [XGTACX_site2252],9.59
7,TAAATAAGCACATACACACATACATACATACATAAA [CACACA_site4017],9.87
8,GGCATACACGGACACACACACACACCGACATATATA [CACACA_site4493],10.3
9,TATACTCATGGACACACACACATACACAGACATACA [CACACA_site5024],9.92
10,AATATAAACAAACACACACACATATATATATATATT [CACACA_site5592],10.1
11,AGATAAAAAAAGTACACACACACATATATTTATATA [CACACA_site7437],10.1
12,AAAATAAAATAAAATACACACATACATACATACAAA [CACACA_site5366],9.95
13,AAAATTCATATATACACACACGCACATATATATATA [CACACA_site90],9.85
14,TGTTCTTTGTTCAGCGCATGTAAAATAAAATAAAAT [TGCATGCA_site629],9.04
15,ATAAAAAAAAGACACACACACATATATATATATATA [CACACA_site3073],9.67
16,TACATGCAAAAAATTCCACACACACCCCCACATATA [CACACA_site8329],10.2
17,AAATTATAAATACCTACACACTTATCAAAATAAATT [CACACA_site5280],9.56
18,TATAAATAAATAGATACACACATATTTATAAATACA [CACACA_site6219],9.56
19,ATATTATATATATACACACACACATGCATGCACCTA [CACACA_site106],10.2
20,ATATATCATAATAGAGGTACACATATTATATATATA [XGTACX_site782],9.29
21,AGAAAAAAAAAACACACACACACACCCTCAATATAA [CACACA_site39],10.1
22,CATAAAATATAAAACACACACACATATATTTATATA [CACACA_site6247],10
23,ACAAAAAAAAAAAAAAAAAGAAGAATATATCTATAT [CACACA_negctrl_site759],9.16

row,Sequence,gcPBM binding intensity (ln)
1,TGATTCATTGATAAGGGTACATTTATAATTATGATA [XGTACX_site6319],9.02
2,TTTATTTATTAATACACACACACACCCAGACAAAAT [CACACA_site4292],10.2
3,AAAACTTTTTTAACAGAAAAATAGGGATACAATATA [CACACA_negctrl_site1708],9.35
4,TGTATCCACATATGTACACACATATATCTGTATATG [CACACA_site5668],9.51
5,CAAAAGAAGGTAAACACACACACACGCATACAAAAA [CACACA_site7724],10.1
6,TGATATTTTATTATTAAAATATATACATATATATAT [CACACA_negctrl_site1456],9.26
7,AAAAAAAAGAAACACACACACATACACATAAATATA [CACACA_site3807],10.1
8,AATACATACAGACACACACACACATATATATATATA [CACACA_site3558],10.1
9,TAATTTTTTTAAGAGAGTACATGACTCAACAGTTTA [XGTACX_site3103],8.76
10,CACACGCACAGACACACACACACATATAAATATGTA [CACACA_site6300],10.1
11,AAGCACAAAAAATACACACACAAAAAATAAAAAAAG [CACACA_site1840],10.1
12,TAGATACAGAAACACACACACACATACATATATACA [CACACA_site3437],10.2
13,AAAAAAAAAAAAAACACACACACACGCAAATACATA [CACACA_site6474],10.2
14,TAAATAAAAAAACACACACACATATATATATATATA [CACACA_site2269],9.94
15,AACATATATATATATACATGCATATGAACAACGAAT [TGCATGCA_site93],9.62
16,TAAATAAAAAGACACACACACATATTTATATTTATA [CACACA_site7135],10
17,TAATTTTTTTAAAAGCGTACATTTAAAAAAAAATAT [XGTACX_site2736],8.76
18,TACAACCTTTAGACAAGTACAAGAATTATATGTGGC [XGTACX_site4581],9.4
19,GATAATTATGGACACACACACACACCCACAACTAAA [CACACA_site8824],10.3
20,AAGTGTCAAAGTTACACACACAAACTTGTCATTTTT [CACACA_site837],9.75
21,CTTACCAAAAGACACACACACACAAGATATATAAAT [CACACA_site6964],10.2
22,AAAAAAAACATACATACACACACATAAATATATATA [CACACA_site8864],10.3
23,TGGAAAAATAGGCACACACACATATATACATATATA [CACACA_site1297],10

row,Sequence,gcPBM binding intensity (ln)
1,AGAAGCATACATCAAGCACACACACCCACACCCACA [CACACA_site8014],9.99
2,TATATTTTCTATAGGTGTACTCCACATGCGGTGTTA [XGTACX_site7471],9.08
3,AATGAACTCACGAGCACACACACACCGATATATATA [CACACA_site4710],10
4,CAAATACACGGACACACACACACAAAAAAAAAAAAA [CACACA_site6385],10.1
5,ATTAATTATATATATACACACACATACACCCAAATA [CACACA_site9126],10
6,CATATTTGGAAACACACACACATATTTATATATATA [CACACA_site3569],9.95
7,AATAGTAAAAGATATACACACACCAAAAAATATAAT [CACACA_site5293],9.99
8,GTTTGTATGTCCAAATGTACATATGATTTTATGAAA [XGTACX_site6595],9.2
9,CATACATACAAACACACACACATATATATACATACA [CACACA_site852],10.2
10,AAAAAAAAAACAAATACACACGCACCCAAAAAAAAA [CACACA_site8166],9.81
11,ACAAAATAAAAACACACACACAAACACAAAAAAATA [CACACA_site3390],10.3
12,TACACGCATAGACACACACACACACGCATATAAATA [CACACA_site6446],10.3
13,ATATTTTTTTTTTTCACACACATTTAGATTGTATTA [CACACA_site3137],9.86
14,CCCACAGACGGACACACACACACACCGACACATATA [CACACA_site4356],10.2
15,AAAAAAATAAATAAGACACACACAAAAAAAAAAAAA [CACACA_site8404],9.97
16,AAATAATTCATATGTTGTACAGTAATTAAATTTTCT [XGTACX_site6343],9.08
17,TATATATATATATATGGTACAGTTTATGCCTTTTAA [XGTACX_site6695],9.14
18,ATTTGGCATAAACACACACACACACCCACCCACATA [CACACA_site8096],10.4
19,AATATTTATTTTATATGTACATAATTTATTTTTAAT [XGTACX_site776],9.26
20,AATACATACATACATACATGCATATATATATATATA [TGCATGCA_site462],9.42

# From the supplement of paper PMC11417369
